{"source": "PubChem BioAssay (EPA / NIEHS)", "key": {"[1]": {"system": "TTR (gene 7276)", "assay": "CCTE_GLTED_hTTR_0.125uM: CCTE's human Transthyretin (hTTR) Inhibition Assay, with 0.125uM TTR, Great Lakes Toxicology and Ecology Division (GLTED) Lab (AID 2284431)", "method_in_brief": "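Cell-free displacement of the fluorescent probe ANSA from human TTR (0.125uM) after 2 h incubation with test chemical. Fluorescence read at 380 nm excitation/475 nm emission; loss of signal fitted relative to DMSO baseline.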"}, "[2]": {"system": "Brachyury (BRA) Protein Expression, TBXT (gene 6862)", "assay": "CCTE_Deisenroth_DEVTOX-GLR_Endo_BRA: CCTE's DevTox GLR-Endo Assay Evaluation of Brachyury (BRA) Protein Expression, Deisenroth Lab (AID 2284417)", "method_in_brief": "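Read-out: BRA+ cell count divided by total cell count by high-content imaging (5 fields per well), expressed relative to 0.2% DMSO solvent control. RUES2-GLR cells dosed twice over a 48 h differentiation; concentrations 1 nM - 200 uM.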"}, "[3]": {"assay": "CCTE_Deisenroth_DEVTOX-GLR_Endo_CellCount: Viability Assessment in CCTE's DevTox GLR-Endo Assay, Deisenroth Lab (AID 2284420)", "method_in_brief": "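RUES2-GLR human pluripotent cells seeded 24 h, then differentiated 48 h with two chemical exposures at 24 h intervals (10-point, 1 nM - 200 uM). Fixed, nuclear-stained, imaged; nuclei counts give % change in cell count versus 0.2% DMSO.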"}, "[4]": {"system": "SRY-box transcription factor 17 (SOX17) Protein Expression, Deisenroth Lab, SOX17 (gene 64321)", "assay": "CCTE_Deisenroth_DEVTOX-GLR_Pluri_SOX17: CCTE's DevTox GLR-Pluri Assay Evaluation of SRY-box transcription factor 17 (SOX17) Protein Expression, Deisenroth Lab (AID 2284427; active = hit-call score of the fitted dose curve at least 0.9, where 1 is the maximum)", "method_in_brief": "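RUES2-GLR human pluripotent cells were seeded 24 h, then differentiated 48 h in defined media with two chemical exposures 24 h apart (10-point series, 1 nM - 200 uM). Fixed, nuclear-stained cells were imaged; %SOX17+ cells minus 0.2% DMSO control reported.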"}, "[5]": {"system": "SRY-box transcription factor 2 (SOX2) Protein Expression, Deisenroth Lab, SOX2 (gene 6657)", "assay": "CCTE_Deisenroth_DEVTOX-GLR_Pluri_SOX2: CCTE's DevTox GLR-Pluri Assay Evaluation of SRY-box transcription factor 2 (SOX2) Protein Expression, Deisenroth Lab (AID 2284428)", "procedure": "CCTE_Deisenroth_DEVTOX-GLR_Pluri assay is a cell-based, multiplex-readout assay that uses RUES2-GLR, a human pluripotent cell line, with measurements taken at 48 hours after chemical dosing in a 384-well microplateCCTE_Deisenroth_DEVTOX-GLR_Pluri_SOX2 is 1 of 4 assay components calculated from the CCTE_Deisenroth_DEVTOX-GLR_Pluri assay and it measures an the percentage of cells in an pluripotent state. Using a type of inducible fluorescent protein reporter, gain-of-signal activity can be used to understand changes in gene expression with fluorescent microscopy. The percentage of SOX2+ cells are determined by calculating the number of SOX2+ cells divided by the cell count. To generalize the intended target to other relatable targets, this assay component is annotated to the transcription factor intended target family, where the subfamily is SRY-related HMG-box.Data from the assay component CCTE_Deisenroth_DEVTOX-GLR_Pluri_SOX2 was analyzed as 1 assay endpoint. The endpoint is the percent change in the SOX2+ cell population relative to the 0.2% DMSO control in the CCTE_Deisenroth_DEVTOX-GLR_Pluri assay. Furthermore, this assay endpoint can be referred to as a primary readout, because this assay has produced multiple assay endpoints where this one serves as a measure of […].\n(§1) All assay protocols are aligned to the DevTox GLR-Endo assay workflow. Cells are seeded into 384-well microplates for 24 hours prior to initiating differentiation in defined media for a total duration of 48 hours. A total of two chemical exposures are administered in 24-hour intervals during the 48-hour differentiation period. At the assay termination point, cells are fixed and stained with a fluorescent dye demarcating the nucleus. High-content imaging is used to acquire brightfield and fluorescent channel images across 5 fields per well. Cell identification and mean biomarker fluorescence intensities are calculated with image analysis software to determine the total cell counts for viability assessment and the biomarker expression frequency for each lineage-dependent assay. A typical experimental design tests a 10-point concentration series (1 nM - 200 uM) for 28 compounds in single technical replicate. Assay plate controls include non-differentiated pluripotent cells (baseline control), lineage-specific differentiated cells (differentiation control), and DMSO solvent exposed differentiated cells (solvent control). Experiments typically comprise a minimum of four experimental replicates (n=4)."}, "[6]": {"system": "Brachyury (BRA) Protein Expression, Deisenroth Lab, TBXT (gene 6862)", "assay": "CCTE_Deisenroth_DEVTOX-GLR_Pluri_BRA: CCTE's DevTox GLR-Pluri Assay Evaluation of Brachyury (BRA) Protein Expression, Deisenroth Lab (AID 2284429; active = hit-call score of the fitted dose curve at least 0.9, where 1 is the maximum)", "procedure": "CCTE_Deisenroth_DEVTOX-GLR_Pluri assay is a cell-based, multiplex-readout assay that uses RUES2-GLR, a human pluripotent cell line, with measurements taken at 48 hours after chemical dosing in a 384-well microplateCCTE_Deisenroth_DEVTOX-GLR_Pluri_BRA is 1 of 4 assay components calculated from the CCTE_Deisenroth_DEVTOX-GLR_Pluri assay and it measures an the percentage of cells in an mesoderm state. Using a type of inducible fluorescent protein reporter, gain-of-signal activity can be used to understand changes in gene expression with fluorescent microscopy. The percentage of BRA+ cells are determined by calculating the number of BRA+ cells divided by the cell count. To generalize the intended target to other relatable targets, this assay component is annotated to the transcription factor intended target family, where the subfamily is T-box protein.Data from the assay component CCTE_Deisenroth_DEVTOX-GLR_Pluri_BRA was analyzed as 1 assay endpoint. The endpoint is the percent BRA+ cell population minus the 0.2% DMSO control in the CCTE_Deisenroth_DEVTOX-GLR_Pluri assay. Furthermore, this assay endpoint can be referred to as a secondary readout, because this assay has produced multiple assay endpoints where this one serves as a measure of mesoderm differentiation.\nas §1"}, "[7]": {"assay": "CCTE_Deisenroth_DEVTOX-GLR_Pluri_CellCount: Viability Assessment in CCTE's DevTox GLR-Pluri Assay Evaluation of Total Cell Counts, Deisenroth Lab (AID 2284430)", "method_in_brief": "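RUES2-GLR human pluripotent cells, seeded 24 h, then differentiated 48 h with two chemical exposures 24 h apart; 10-point series 1 nM - 200 uM. Fixed, nuclear-stained, imaged (5 fields/well); nuclei count as % change vs 0.2% DMSO.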"}}, "note": "Results filed as inconclusive are left out. Active and inactive are the calls of the source. The calls were made as follows, unless noted: active = hit-call score of the fitted dose curve at least 0.9, where 1 is the maximum; inactive = score below 0.9."}
{"smiles": "Nc1ccc(Nc2ccccc2)cc1", "values": [{"measurement": "AC50", "setting": "[1]", "result": "31.5 µM (active)"}]}
{"smiles": "O=C(NS(=O)(=O)/C=C/c1ccccc1)c1ccc(F)cc1Cl", "values": [{"measurement": "AC50", "setting": "[1]", "result": "13 µM (active)"}]}
{"smiles": "Cn1cnc([N+](=O)[O-])c1Sc1ncnc2nc[nH]c12", "values": [{"measurement": "AC50", "setting": "[1]", "result": "25.1 µM (active)"}]}
{"smiles": "NC(=O)NO", "values": [{"measurement": "outcome", "setting": "[2]", "result": "inactive"}, {"measurement": "AC50", "setting": "[3]", "result": "61.3 µM (active)"}, {"measurement": "outcome", "setting": "[4]", "result": "inactive"}, {"measurement": "outcome", "setting": "[5]", "result": "inactive"}, {"measurement": "outcome", "setting": "[6]", "result": "inactive"}, {"measurement": "outcome", "setting": "[7]", "result": "inactive"}]}
{"smiles": "CC[C@H](C)C(=O)O[C@H]1C[C@@H](C)C=C2C=C[C@H](C)[C@H](CC[C@@H]3C[C@@H](O)CC(=O)O3)[C@H]21", "values": [{"measurement": "AC50", "setting": "[2]", "result": "54.2 µM (active)"}, {"measurement": "AC50", "setting": "[3]", "result": "2.81 µM (active)"}, {"measurement": "AC50", "setting": "[4]", "result": "100 µM (active)"}, {"measurement": "AC50", "setting": "[5]", "result": "14.5 µM (active)"}, {"measurement": "AC50", "setting": "[6]", "result": "20.8 µM (active)"}, {"measurement": "AC50", "setting": "[7]", "result": "9.67 µM (active)"}]}
{"smiles": "COC(=O)c1c(Cl)c(Cl)c(C(=O)OC)c(Cl)c1Cl", "values": [{"measurement": "AC50", "setting": "[1]", "result": "0.0546 µM (active)"}]}
{"smiles": "O=C(OC[C@H]1O[C@@H](OC(=O)c2cc(O)c(O)c(OC(=O)c3cc(O)c(O)c(O)c3)c2)[C@H](OC(=O)c2cc(O)c(O)c(OC(=O)c3cc(O)c(O)c(O)c3)c2)[C@@H](OC(=O)c2cc(O)c(O)c(OC(=O)c3cc(O)c(O)c(O)c3)c2)[C@@H]1OC(=O)c1cc(O)c(O)c(OC(=O)c2cc(O)c(O)c(O)c2)c1)c1cc(O)c(O)c(OC(=O)c2cc(O)c(O)c(O)c2)c1", "values": [{"measurement": "AC50", "setting": "[1]", "result": "0.252 µM (active)"}]}
{"smiles": "CC(C)=CCCC(C)CCO", "note": "(stereo unspecified)", "values": [{"measurement": "AC50", "setting": "[1]", "result": "45.8 µM (active)"}]}
{"smiles": "Nc1nc2ncc(CNc3ccc(C(=O)N[C@@H](CCC(=O)O)C(=O)O)cc3)nc2c(=O)[nH]1", "values": [{"measurement": "outcome", "setting": "[2]", "result": "inactive"}, {"measurement": "outcome", "setting": "[3]", "result": "inactive"}, {"measurement": "outcome", "setting": "[5]", "result": "inactive"}, {"measurement": "outcome", "setting": "[7]", "result": "inactive"}]}
{"smiles": "Cn1c(=O)c2c(ncn2C)n(C)c1=O", "values": [{"measurement": "outcome", "setting": "[2]", "result": "inactive"}, {"measurement": "outcome", "setting": "[3]", "result": "inactive"}, {"measurement": "outcome", "setting": "[5]", "result": "inactive"}, {"measurement": "outcome", "setting": "[7]", "result": "inactive"}]}
{"smiles": "C[C@](N)(Cc1ccc(O)c(O)c1)C(=O)O", "values": [{"measurement": "outcome", "setting": "[2]", "result": "inactive"}, {"measurement": "outcome", "setting": "[3]", "result": "inactive"}, {"measurement": "AC50", "setting": "[5]", "result": "0.308 µM (active)"}, {"measurement": "AC50", "setting": "[6]", "result": "153 µM (active)"}, {"measurement": "outcome", "setting": "[7]", "result": "inactive"}]}
{"smiles": "COc1ccc(/C=C/S(=O)(=O)NC(=O)c2ccc(C)cc2Cl)cc1", "values": [{"measurement": "AC50", "setting": "[1]", "result": "12.1 µM (active)"}]}
{"smiles": "O=C(O)c1cc(N=Nc2ccc(S(=O)(=O)Nc3ccccn3)cc2)ccc1O", "values": [{"measurement": "outcome", "setting": "[3]", "result": "inactive"}, {"measurement": "outcome", "setting": "[4]", "result": "inactive"}, {"measurement": "AC50", "setting": "[5]", "result": "100 µM (active)"}, {"measurement": "outcome", "setting": "[6]", "result": "inactive"}, {"measurement": "outcome", "setting": "[7]", "result": "inactive"}, {"measurement": "AC50", "setting": "[1]", "result": "0.422 µM (active)"}]}
{"smiles": "O=C1CCC(N2C(=O)c3ccccc3C2=O)C(=O)N1", "note": "(stereo unspecified)", "values": [{"measurement": "outcome", "setting": "[2]", "result": "inactive"}, {"measurement": "outcome", "setting": "[3]", "result": "inactive"}, {"measurement": "outcome", "setting": "[5]", "result": "inactive"}, {"measurement": "outcome", "setting": "[6]", "result": "inactive"}, {"measurement": "outcome", "setting": "[7]", "result": "inactive"}]}
{"smiles": "Oc1ccc2c(c1)-c1ccccc1C2", "values": [{"measurement": "AC50", "setting": "[1]", "result": "7.96 µM (active)"}]}
{"smiles": "O=C(O)c1cccc(Oc2ccccc2)c1", "values": [{"measurement": "AC50", "setting": "[1]", "result": "0.542 µM (active)"}]}
{"smiles": "C=CCCCCCCCCC(=O)O", "values": [{"measurement": "AC50", "setting": "[1]", "result": "7.39 µM (active)"}]}
